PubChem BioAssay (NCATS)
Values joined by “and” are separate entries in the source; they are usually repeats but may differ in a detail not shown here. Equal entries are not always repeated. Results filed as inconclusive are left out. A call without a number means that no potency is given here. Active and inactive are the calls of the source. Calls come from the whole dose curve; as a rule, active = well fitted cell-killing curve with a large enough effect; inconclusive = small, poorly fitted or top-dose-only effect; inactive = flat fitted curve, though single readings scatter.

Key:
[1] = Cell Viability - LYMP2-011 (AID 969); note: nearly all actives have a fitted effect of over 60% in size
In short: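 Human lymphoblastoid cells (2500/well) were plated in complete medium, preincubated 5 hr at 37 C, then exposed to compounds for 24 hr at 37 C. Intracellular ATP was read by CellTiter-Glo luminescence, and AC50 came from Hill-equation concentration-response fits.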

[2] = Cell Viability - LYMP2-013 (AID 970); note: nearly all actives have a fitted effect of over 55% in size
In short: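 Human lymphoblastoid cells, 2500/well, were preincubated 5 hr at 37 C, then treated with compounds for 24 hr at 37 C in complete medium. Intracellular ATP was read by CellTiter-Glo luminescence; AC50 from Hill-equation fits of concentration-response data.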

[3] = Cell Viability - LYMP2-015 (AID 971); note: nearly all actives have a fitted effect of over 55% in size
In short: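 Human lymphoblastoid cells (2500/well) in complete medium were preincubated 5 hr at 37 C, then compound-treated 24 hr at 37 C. Intracellular ATP was read by CellTiter-Glo luminescence after 30 min at room temperature; AC50 came from Hill-equation concentration-response fits.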

[4] = Cell Viability - LYMP2-019 (AID 973); note: nearly all actives have a fitted effect of over 55% in size
In short: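 Human lymphoblastoid cells were seeded at 2500 cells/well, preincubated 5 hr at 37 C, then exposed to compounds for 24 hr at 37 C in complete medium. Intracellular ATP was measured by CellTiter-Glo luminescence; AC50 from Hill fits.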

[5] = Cell Viability - LYMP2-021 (AID 974);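 note: compound exposure lasts 24 hours at 37 °C; nearly all actives have a fitted effect of over 55% in size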
In short: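 Human lymphoblastoid cells (2500/well) were preincubated 5 hr at 37 C, then exposed to compounds for 24 hr at 37 C in complete medium. Intracellular ATP was read by CellTiter-Glo luminescence; AC50 came from Hill-equation fits of concentration-response data.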

[6] = Cell Viability - LYMP2-023 (AID 975); note: nearly all actives have a fitted effect of over 55% in size
In short: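 Human lymphoblastoid cells (2500/well) were preincubated 5 hr at 37 C, then exposed to compounds for 24 hr at 37 C in complete medium. Cellular ATP was read by CellTiter-Glo luminescence, and AC50 came from Hill-equation fits.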

[7] = Cell Viability - LYMP2-025 (AID 976)
In short: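 Human lymphoblastoid LYMP2-025 cells (2500/well) were pre-incubated 5 hr at 37 C, then treated with compounds for 24 hr at 37 C in complete medium. Viability was read as intracellular ATP by CellTiter-Glo luminescence; AC50 from Hill fits.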

[8] = Cell Viability - LYMP2-006 (AID 978); note: nearly all actives have a fitted effect of over 60% in size
In short: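 Concentration-dependent loss of intracellular ATP in a human lymphoblastoid line after 24 hr treatment at 37 C was measured by CellTiter-Glo luminescence, with AC50 values obtained from standard Hill-equation modelling.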

[9] = Cell Viability - LYMP2-007 (AID 979);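 note: cells exposed to compound for 24 h before reading; nearly all actives have a fitted effect of over 60% in size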
In short: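 Human lymphoblastoid cells (2500/well) were plated in complete medium, incubated 5 hr at 37 C, then exposed to compounds for 24 hr at 37 C. Intracellular ATP was read by CellTiter-Glo luminescence after 30 min at room temperature; AC50 from Hill fits.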

[10] = Cell Viability - LYMP2-008 (AID 980); note: nearly all actives have a fitted effect of over 60% in size
In short: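 Human lymphoblastoid cells (2500/well) were plated, held 5 hr at 37 C, then exposed to compounds for 24 hr at 37 C in complete medium. Intracellular ATP was read by CellTiter-Glo luminescence; AC50 from Hill-fitted concentration-response.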
Potency is the fitted concentration of half-maximal effect.

SMILES	Potency [1]	Potency [2]	Potency [3]	Potency [4]	Potency [5]	Potency [6]	Potency [7]	Potency [8]	Potency [9]	Potency [10]
Oc1cc(Cl)c(Cl)cc1Cl	inactive	inactive	inactive	inactive	inactive	inactive	inactive	inactive	inactive	inactive
O=CC=O	inactive	inactive	inactive	inactive	inactive	inactive	inactive	inactive	inactive	inactive
O=C/C=C/c1ccccc1	inactive	inactive	inactive	inactive	inactive	inactive	inactive	inactive	inactive	inactive
CCCCCCCCOC(=O)c1ccccc1C(=O)OCCCCCCCC	inactive	inactive	inactive	inactive	inactive	inactive	inactive	inactive	inactive	inactive
O=C1CCO1	inactive	inactive	inactive	inactive	inactive	inactive	inactive	inactive	inactive	inactive
C[C@]12CCC(=O)C[C@@H]1CC[C@@H]1[C@@H]2CC[C@]2(C)[C@@H](O)CC[C@@H]12	inactive	inactive	inactive	–	inactive	inactive	inactive	inactive	inactive	inactive
CCCCCl	inactive	inactive	inactive	inactive	inactive	inactive	inactive	inactive	inactive	inactive
O=Cc1ccco1	inactive	inactive	inactive	inactive	inactive	inactive	inactive	inactive	inactive	inactive
NNC(N)=O	inactive	inactive	inactive	inactive	inactive	inactive	inactive	inactive	inactive	inactive
O=[N+]([O-])c1ccc(F)c([N+](=O)[O-])c1	–	–	–	inactive	–	–	inactive	inactive	–	–
S=C=S	inactive	inactive	inactive	inactive	inactive	inactive	inactive	inactive	inactive	inactive
O=[N+]([O-])c1ccccc1	inactive	inactive	inactive	inactive	inactive	inactive	inactive	inactive	inactive	inactive
COC1=CC(=O)O[C@@H](/C=C/c2ccccc2)C1	inactive	inactive	inactive	inactive	inactive	inactive	inactive	inactive	inactive	inactive
O=C1C2CC=CCC2C(=O)N1SC(Cl)(Cl)Cl (stereo not drawn)	6.31 µM (active)	5.01 µM (active) and 6.31 µM (active)	3.98 µM (active)	3.98 µM (active) and 5.01 µM (active)	3.98 µM (active) and 5.01 µM (active)	3.98 µM (active) and 7.94 µM (active)	–	7.94 µM (active) and 10 µM (active)	7.94 µM (active) and 5.01 µM (active)	12.6 µM (active) and 10 µM (active)
Clc1ccccc1Cl	inactive	inactive	inactive	inactive	inactive	inactive	inactive	inactive	inactive	inactive
ClC(Cl)(Cl)Cl	inactive	inactive	inactive	inactive	inactive	inactive	inactive	inactive	inactive	inactive

SMILES	Potency [1]	Potency [2]	Potency [3]	Potency [4]	Potency [5]	Potency [6]	Potency [7]	Potency [8]	Potency [9]	Potency [10]
ClCC1CO1 (stereo not drawn)	inactive	inactive	inactive	inactive	inactive	inactive	inactive	inactive	inactive	inactive
CC(C)CCON=O	inactive	inactive	inactive	inactive	inactive	inactive	inactive	inactive	inactive	inactive
O=C(O)C(Cl)(Cl)Cl	inactive	inactive	inactive	inactive	inactive	inactive	inactive	inactive	inactive	inactive
[O]=[Cd]	inactive	inactive	inactive	inactive	inactive	inactive	inactive	inactive	inactive	inactive
COc1ccc2c(c1OC)C(=O)OC2C1c2cc3c(cc2CCN1C)OCO3 (stereo not drawn)	inactive	inactive	inactive	inactive	inactive	inactive	inactive	inactive	inactive	inactive
[Cl-].[Cl-].[Hg+2]	12.6 µM (active)	5.01 µM (active)	12.6 µM (active)	10 µM (active)	1.58 µM (active)	10 µM (active)	15.8 µM (active)	15.8 µM (active)	6.31 µM (active)	–
CC(C)Nc1ccc(Nc2ccccc2)cc1	31.6 µM (active)	31.6 µM (active)	25.1 µM (active)	25.1 µM (active)	25.1 µM (active)	39.8 µM (active)	50.1 µM (active)	25.1 µM (active)	25.1 µM (active)	39.8 µM (active)
CC(C)(C)c1cc(O)ccc1O	–	50.1 µM (active)	50.1 µM (active)	50.1 µM (active)	50.1 µM (active)	inactive	inactive	–	inactive	inactive
CCOC(=O)c1ccccc1C(=O)OCC	inactive	inactive	inactive	inactive	inactive	inactive	inactive	inactive	inactive	inactive
C[C@H]1CCC[C@H](O)CCCCCc2cc(O)cc(O)c2C(=O)O1	inactive	inactive	inactive	inactive	inactive	inactive	inactive	inactive	inactive	inactive
ClC=C(Cl)Cl	inactive	inactive	inactive	inactive	inactive	inactive	inactive	inactive	inactive	inactive
[O]=[Cr](=[O])([OH])[O][Cr](=[O])(=[O])[OH]	10 µM (active) and 12.6 µM (active) and 7.94 µM (active)	15.8 µM (active) and 10 µM (active)	10 µM (active)	12.6 µM (active) and 10 µM (active)	12.6 µM (active) and 10 µM (active)	12.6 µM (active) and 10 µM (active)	15.8 µM (active) and 12.6 µM (active)	12.6 µM (active) and 15.8 µM (active) and 10 µM (active)	10 µM (active) and 12.6 µM (active) and 7.94 µM (active)	12.6 µM (active) and 10 µM (active)
C=CCN=C=S	inactive	inactive	inactive	inactive	inactive	inactive	inactive	inactive	inactive	inactive
C[C@H]1CC[C@@H]2[C@@H](C)[C@H]3[C@H](C[C@H]4[C@@H]5CC=C6CC(O[C@@H]7O[C@H](CO)[C@H](O)[C@H](O[C@@H]8O[C@H](CO)[C@@H](O)[C@H](O)[C@H]8O)[C@H]7O[C@H]7O[C@@H](C)[C@H](O)[C@@H](O)[C@H]7O)CC[C@]6(C)[C@H]5CC[C@]34C)N2C1 (stereo partly drawn)	39.8 µM (active)	39.8 µM (active)	–	39.8 µM (active)	50.1 µM (active)	39.8 µM (active)	39.8 µM (active)	–	50.1 µM (active)	50.1 µM (active)
O=C1C=CC(=O)C=C1	50.1 µM (active)	39.8 µM (active)	31.6 µM (active)	50.1 µM (active)	31.6 µM (active)	–	inactive	–	50.1 µM (active)	–
